Reference: PubChem BioAssay
Values joined by “and” are separate entries in the source; they are usually repeats but may differ in a detail not shown here. Equal entries are not always repeated.

How the values were obtained:
[1] = tested on: Botulinum neurotoxin type F light chain protease (Clostridium botulinum); test: Botulinum neurotoxin type F light chain protease inhibition, multiplex microsphere flow cytometry, validation set (AID 588459); details: multiplex microsphere protease substrate cleavage assay, at 10 µM, active compounds read high
[2] = molecular target: Botulinum neurotoxin type A (Clostridium botulinum) (UniProt P0DPI0); test: BoNT/A light chain protease inhibitors, biochemical, multiplex microsphere flow cytometry, validation set (AID 588460); details: at 10 µM, active compounds read high
[3] = molecular target: Lethal factor (Bacillus anthracis) (UniProt P15917); test: Lethal factor protease inhibitors, Bacillus anthracis, multiplex microsphere cleavage assay, validation set (AID 588461); details: flow cytometry, at 10 µM, active compounds read high

Measured: inhibition

CCN1CCN(C(=O)N[C@@H](C(=O)N[C@@H]2C(=O)N3[C@@H]2SC(C)(C)[C@@H]3C(=O)O)c2ccccc2)C(=O)C1=O
inactive: [1] -1.5% | [2] 0.3% | [3] 1.4%

CCCCN(CCCC)CCCOC(=O)c1ccc(N)cc1
inactive: [1] -1.6% | [2] 0.8% | [3] 1.4%

COc1ccc(C2NC(C(=O)O)Cc3c2[nH]c2ccccc32)cc1CN1CCN(c2ccc(F)cc2)CC1 (stereo not given)
inactive: [1] 8.8% | [2] 0.4% | [3] 2.2%

C=C1C2(C(=O)Nc3ccc(SC(F)F)cc3)CCC(C2)C1(C)C (stereo not given)
inactive: [1] -1.3% | [2] -0.9% | [3] 1.3%

CCN(CC)Cc1c[nH]c2c(C(=O)OC)cccc12
inactive: [1] -0.7% | [2] 0.3% | [3] 6.7%

CCCCC(=O)O[C@H]1CC[C@H]2[C@@H]3CCc4cc(O)ccc4[C@H]3CC[C@]12C
inactive: [1] 0.5% | [2] 0.1% | [3] -1.7%

C/C=C/Cn1c(SC)nc2c1c(=O)[nH]c(=O)n2C
inactive: [1] -2.2% | [2] 0.9% | [3] -3.1%

Nc1[nH]c(=O)ncc1F
inactive: [1] 1.1% | [2] -0.5% | [3] 0%

O=C1c2ccccc2N2C(=O)c3ccccc3C2N1Cc1ccco1 (stereo not given)
inactive: [1] 3.3% | [2] 0.7% | [3] 2.8%

OC[C@H]1O[C@@H](n2cnc3c(Nc4ccccc4)ncnc32)[C@H](O)[C@@H]1O
inactive: [1] 1.4% | [2] -0.2% | [3] -2.1%

COCCCN1C(=O)/C(=C\c2cccs2)C(C(=O)OC)=C1C
inactive: [1] -1.3% | [2] -0.8% | [3] 3.3%

Cc1ccccc1C(OCCN(C)C)c1ccccc1 (stereo not given)
inactive: [1] 1.2% | [2] 0.7% | [3] 2.5%

O=C(COc1cc(O)c2c(=O)c3ccccc3oc2c1)OCc1ccccc1
inactive: [1] 1.4% | [2] 0.2% | [3] 1.6%

O=C(CCc1c[nH]c2ccccc12)NCc1ccco1
inactive: [1] 2.9% | [2] 0.2% | [3] 5.8%

CC1(c2ccccc2)CC(C)(C)N2C(=O)C(=O)c3cccc1c32 (stereo not given)
inactive: [1] 0.5% | [2] 1.2% | [3] -0.4%

CC(C)CC(=O)N(Cc1ccc(F)cc1)C1CCS(=O)(=O)C1 (stereo not given)
inactive: [1] 8.9% | [2] 3.7% | [3] -4%

COCCN(CCOC)Cc1c(C)[nH]c2c(C)c(C)ccc2c1=O
inactive: [1] 3.4% | [2] -0.6% | [3] -0.3%

COc1cc2c(cc1OC)CN(Cc1ccc(C)s1)CC2
inactive: [1] 2.4% | [2] 0.7% | [3] -1.2%

OCCN(CCO)c1nc(N2CCCCC2)c2nc(N(CCO)CCO)nc(N3CCCCC3)c2n1
inactive: [1] 4.8% | [2] 0.9% | [3] 8.5%

CCn1cc(C(=O)O)c(=O)c2ccc(C)nc21
inactive: [1] 1.3% | [2] -1.5% | [3] -3.9%

Cc1nonc1CN(C)C(=O)c1ccc(OC2CCN(Cc3ccccn3)CC2)cc1
inactive: [1] 0% | [2] -1.4% | [3] -0.2%

CCOCC(=O)Nc1nc2ccccc2s1
inactive: [1] -2.1% | [2] 1.5% | [3] -0.2%

COc1ccc(C(=O)/C=C/c2cc(C(=O)O)cc3c2OCOC3)c(O)c1
inactive: [1] 1.3% | [2] -0.8% | [3] 4.4%

CC(C)Oc1ccc(C2CC(=O)N(c3ccc(C(=O)O)cc3)C2=O)cc1 (stereo not given)
inactive: [1] 2.1% | [2] -0.7% | [3] -6.7%

CC(=O)N1N=C(c2cccs2)CC1c1ccc(C)o1 (stereo not given)
inactive: [1] -1.2% | [2] -0.8% | [3] 1.7%

COc1ccc(O)c(C(=O)/C=C/c2cc3ccccc3o2)c1
inactive: [1] -0.1% | [2] 0% | [3] -3.5%

Cc1ccc(S(=O)(=O)NC(=O)NN2CCCCCC2)cc1
inactive: [1] -4.6% | [2] -1.6% | [3] -4.1%

O=C(/C=C/c1ccc(Cl)cc1)NCCc1ccccc1
inactive: [1] -4% | [2] 0.4% | [3] 2.3%

CCc1ccc2oc(=O)cc(CN3CCC(C)CC3)c2c1
inactive: [1] 5.5% | [2] 0.8% | [3] 1.4%

NCCc1ccc(O)c(O)c1
inactive: [1] -6.2% | [2] -3.5% | [3] -8.7%

c1ccc2c3c(c(CN4CCCCC4)cc2c1)COC3
inactive: [1] 5.7% | [2] -1% | [3] 0.6%

CC1(C)OC2OC(C(=O)N/N=C/c3ccccc3F)C3OC(C)(C)OC3C2O1 (stereo not given)
inactive: [1] 2.6% | [2] -1.3% | [3] -1.9%

COc1cccc2c(=O)c(C/C=C(/C)Cl)c(C)[nH]c12
inactive: [1] 1.2% | [2] -1.6% | [3] 3.4%

O=c1[nH]cnc2[nH]ncc12
inactive: [1] 4.1% | [2] 0.8% | [3] -1.1%

COc1ccc(-c2c[n+](CC(=O)OC3CC(C)CCC3C(C)C)c3n2CCC3)cc1 (stereo not given)
inactive: [1] 0.9% | [2] 0.1% | [3] -5.8%

CCOc1ccccc1C(=O)NCCC(=O)O
inactive: [1] 2.8% | [2] 1.9% | [3] 0.2%

CCn1c(C)cc2c(c1=O)C(c1ccccc1)C(C(=O)OC)=C(N)O2 (stereo not given)
inactive: [1] 0.3% | [2] -0.9% | [3] -3.3%

Cc1ccc(S(=O)(=O)Oc2ccccc2/C=N/N=C(N)N)cc1
inactive: [1] 0.8% | [2] 1.3% | [3] -7.6%

Cc1ccc(C(=O)O)cc1NC(=O)c1cccs1
inactive: [1] -1.2% | [2] 0% | [3] 2%

COCc1cc(=O)[nH]c(/N=C(\N)Nc2ccc(Oc3ccccc3)cc2)n1
inactive: [1] 3.4% | [2] 0.1% | [3] 5.6%

COc1ccc(-c2c3c(=O)n(C)c(=O)n(C)c3cn2C2CCCCC2)cc1
inactive: [1] 1.1% | [2] -1.9% | [3] -3.1%

CCOC(=O)c1c(C)oc2cc(Br)c(OC(C)C(=O)OCC)cc12 (stereo not given)
inactive: [1] -0.6% | [2] 0.5% | [3] -2.8%

Cc1csc(N)n1
inactive: [1] 0.3% | [2] 0.1% | [3] 3%

O=C(NCCN1CCN(c2ccccc2)CC1)c1cccc(Br)c1
inactive: [1] -4.4% | [2] -2.3% | [3] -6.4%

Cc1ccccc1C(=O)Oc1ccc(Sc2ccc(O)cc2)cc1
inactive: [1] -2% | [2] -0.4% | [3] -3.8%

COc1ccc(-c2nc(C)c(C(C)=O)n2O)cc1OC
inactive: [1] -3.6% | [2] -1.6% | [3] -3.9%

CC1CCc2cc(F)cc3c(=O)c(C(=O)O)cn1c23 (stereo not given)
inactive: [1] 3.2% | [2] 1.8% | [3] 3.5%

Oc1ccc(Cl)cc1Cc1cc(Cl)ccc1O
inactive: [1] 10% | [2] 4.5% | [3] 7.7%

CCOC(=O)C(=Cc1ccccc1OC)C(=O)OCC
inactive: [1] -0.7% | [2] -2.6% | [3] -6.9%

OCCC1CN(Cc2nc(-c3ccccc3)cs2)CCN1Cc1ccc(F)cc1 (stereo not given)
inactive: [1] 3.5% | [2] 0.9% | [3] 8.5%

CC(C)(C)NCC(O)c1cc(O)cc(O)c1 (stereo not given)
inactive: [1] -5.4% | [2] 0.7% | [3] 3.9%

COc1ccc(NC(=O)CC(c2ccccc2)c2ccco2)cc1 (stereo not given)
inactive: [1] 2.3% | [2] 0.9% | [3] 9.1%

CNC(=O)Oc1ccc2c(c1)[C@]1(C)CCN(C)[C@@H]1N2C
inactive: [1] -0.4% | [2] 1.1% | [3] 0.5%

O=C(Oc1ccc2c3c(c(=O)oc2c1)CCCC3)c1ccco1
inactive: [1] -0.9% | [2] -1.1% | [3] -3.9%

COc1ccc(S(=O)(=O)NCc2ccco2)c2ccccc12
inactive: [1] 4.7% | [2] 0.4% | [3] 1%

COc1cc2c(cc1OC)C(c1cc(OC)c(OC)c(OC)c1)NCC2 (stereo not given)
inactive: [1] 2.3% | [2] -0.2% | [3] 6.9%

CN(C)CCCN1c2ccccc2Sc2ccc(Cl)cc21
inactive: [1] -3.6% and 2.8% | [2] 0.6% | [3] -0.5% and 0.1%

COc1cc([C@@H]2c3cc4c(cc3[C@H](O)[C@H]3COC(=O)[C@H]23)OCO4)cc(OC)c1OC
inactive: [1] 1.4% | [2] 0% | [3] -2.8%

CC(C)COC(=O)C1C(=O)CC(C)(O)C(C(=O)OCC(C)C)C1c1cccnc1 (stereo not given)
inactive: [1] 2.5% | [2] 0.6% | [3] 3.5%

CC(C)C1CC(CCNCc2ccc(N(C)C)cc2)(c2ccccc2)CCO1 (stereo not given)
inactive: [1] -3.7% | [2] -1.8% | [3] -9.1%

CCNC(=O)c1sc2cc(C)ccc2c1Cl
inactive: [1] 2.4% | [2] -1.2% | [3] -1.4%

O=C(c1cc2cc(Br)ccc2o1)N1CCCC1
inactive: [1] -9.1% | [2] -4.2% | [3] -3.2%

C=CC1=C(C(=O)O)N2C(=O)C(NC(=O)Cc3ccccc3)C2SC1 (stereo not given)
inactive: [1] 2.1% | [2] 0.1% | [3] -3.4%

NC(N)=N/N=C/c1cccc(Cl)c1Cl
inactive: [1] 0.9% | [2] 1.3% | [3] -3.3%

Cn1cc(CN2CCCC(CO)(Cc3cccc(Cl)c3)C2)cn1 (stereo not given)
inactive: [1] 4.8% | [2] 1.3% | [3] -5.4%
